Assay [1] in a line: APR_HepG2_StressKinase_1hr: Apredica 1-hour HepG2 Assay for Stress Kinase (AID 2282906). The note with it: HepG2 stress kinase (phospho-c-Jun) imaging, actives raise or lower the signal. In outline:
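High-content imaging of phospho-c-Jun immunostaining (with Hoechst nuclear identification) after a 1 h exposure of HepG2 cells to 10 concentrations from 0.39 to 200 uM, final DMSO 0.5%. Fitted bidirectionally against DMSO.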

Assay [2] is described as follows: APR_HepG2_NuclearSize_24hr: Apredica 24-hour HepG2 Assay for Nuclear Size (AID 2282907). The note with it: high-content imaging, actives raise or lower the signal. In outline: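 Read-out: nuclear diameter from Hoechst 33342 (2 ug/mL) imaging of fixed HepG2 cells, 20x, six fields/well. Compounds ran at 0.39–200 uM for 24 hr, 0.5% DMSO final. Gain or loss was fitted bidirectionally relative to the DMSO baseline.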

Assay [3] in a line: APR_HepG2_CellLoss_24hr: Apredica 24-hour HepG2 Assay for Cell Loss (AID 2282908). The note with it: high-content imaging. In outline:
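Read-out: Hoechst 33342-stained nuclei counted by automated fluorescence imaging after formaldehyde fixation and Triton permeabilization. Ten concentrations, 0.39 to 200 uM, duplicate wells, 0.5% DMSO final. Gain or loss of signal fitted relative to DMSO baseline.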

Assay [4] can be described thus: APR_HepG2_MicrotubuleCSK_24hr: Apredica 24-hour HepG2 Assay for Microtubule CSK Stabilty (AID 2282909). The note with it: HepG2 microtubule cytoskeleton imaging, actives raise or lower the signal. The procedure, abridged: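 Read-out: alpha-tubulin immunofluorescence intensity by automated high-content imaging of fixed HepG2 cells after 24 h compound treatment. Ten concentrations, 0.39 to 200 uM, in duplicate; DMSO 0.5% v/v. Taxol positive control; DMSO-normalized bidirectional curve fitting.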

Assay [5] in a line: APR_HepG2_MitoticArrest_24hr: Apredica 24-hour HepG2 Assay for Mitotic Arrest (AID 2282910). The settings on record: high-content imaging, actives raise or lower the signal. In outline: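 Treatment lasted 24 hr in the human HepG2 line at 0.39–200 uM, solvent held at 0.5% DMSO. Fixed cells were stained with Hoechst 33342 and anti-phospho-histone H3, imaged at 20x, and analysed by gain- or loss-of-signal fitting against DMSO.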

A short description of assay [6]: APR_HepG2_MitoMembPot_24hr: Apredica 24-hour HepG2 Assay for Mitochondrial Membrane Potential (AID 2282911). The settings on record: imaging, actives raise or lower the signal. In outline: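 Cells are dosed for 24 hr across 0.39 to 200 uM with solvent held at 0.5% DMSO. They are then stained with 250 nM MitoTracker Red CMXRos for 30 min, fixed in 3.7% formaldehyde and imaged.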

The nature of assay [7]: APR_HepG2_p53Act_24hr: Apredica 24-hour HepG2 Assay for p53 Activation (AID 2282913).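 Also: p53 protein immunofluorescence averaged per cell in HepG2 with Hoechst nuclei.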 The note with it: high-content imaging, actives raise or lower the signal. The procedure, abridged:
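Human HepG2 liver cells; 24 hr cpd treatment, 0.39–200 uM, 0.5% DMSO final. Fixed in 3.7% formaldehyde, permeabilized with 0.5% Triton X-100, stained with anti-p53/Cy5 plus Hoechst 33342. Six images per well at 20x; gain or loss vs DMSO.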

Assay [8] can be described thus: APR_HepG2_CellCycleArrest_72hr: Apredica 72-hour HepG2 Assay for Cell Cycle Arrest (AID 2282914). The settings on record: high-content imaging, actives raise or lower the signal. In outline: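 Read-out is Hoechst-stained nuclear DNA content measured by automated fluorescence imaging (20x, six images per well), fitted in both directions relative to DMSO. Human HepG2 liver cells received 0.39–200 uM compound for 72 hr at 0.5% v/v DMSO.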

Assay [9] is described as follows: APR_HepG2_CellLoss_72hr: Apredica 72-hour HepG2 Assay for Cell Loss (AID 2282915). The note with it: high-content imaging. The procedure, abridged:
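HepG2 cells were exposed for 72 hr to compounds at 0.39–200 uM (ten concentrations, duplicate) in 0.5% v/v final DMSO. Nuclei were stained with Hoechst 33342 after 3.7% formaldehyde fixation, imaged at 20x, and counted; fits bidirectional versus DMSO.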

Assay [10] in a line: APR_HepG2_P-H2AX_72hr: Apredica 72-hour HepG2 Assay for H2AX Phosphorylation (AID 2282916).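 Also: phospho-histone H2A.x immunostain intensity per cell marking DNA damage.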 The note with it: imaging, actives raise or lower the signal. The procedure, abridged:
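Readout: phospho-H2A.x immunofluorescence (FITC secondary) plus Hoechst nuclear stain, high-content imaging at 20x, six fields/well. HepG2, 72 hr compound exposure, 0.39–200 uM, final DMSO 0.5% v/v. Gain or loss fitted relative to DMSO baseline.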

Assay [11] can be described thus: APR_HepG2_MitoMembPot_72hr: Apredica 72-hour HepG2 Assay for Mitochondrial Membrane Potential (AID 2282917). The settings on record: imaging, actives raise or lower the signal. The procedure, abridged: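 HepG2 cells exposed 72 h to compounds at 0.39–200 uM (0.5% v/v DMSO, duplicates); MitoTracker Red CMXRos 250 nM loaded 30 min before 3.7% formaldehyde fixation, imaged by HCS fluorescence. Bidirectional fit versus DMSO.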

The nature of assay [12]: APR_HepG2_MitoticArrest_72hr: Apredica 72-hour HepG2 Assay for Mitotic Arrest (AID 2282918). The settings on record: high-content imaging, actives raise or lower the signal. In outline:
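Read-out is phospho-histone H3 immunofluorescence with Hoechst nuclear segmentation, imaged at 20x. Human HepG2 liver cells received ten concentrations (0.39–200 uM, final DMSO 0.5% v/v) for 72 hr before fixation. Gain or loss of signal was fitted relative to DMSO.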

Assay [13] is described as follows: APR_HepG2_MicrotubuleCSK_72hr: Apredica 72-hour HepG2 Assay for Microtubule CSK Stabilty (AID 2282919). The note with it: HepG2 microtubule cytoskeleton, high-content imaging, actives raise or lower the signal. The procedure, abridged: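 Ten-point dosing (0.39–200 uM, 0.5% DMSO) of HepG2 for 72 hr, with taxol as the cytoskeletal positive control. The cells were formaldehyde-fixed and then stained with alpha-tubulin/Cy5 and Hoechst. Imaging at 20x used a −2 um Z offset for tubulin.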

Assay [14] is described as follows: APR_HepG2_P-H2AX_24hr: Apredica 24-hour HepG2 Assay for H2AX Phosphorylation (AID 2282920). The note with it: high-content imaging, actives raise or lower the signal. In outline:
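HepG2, 24 hr, cpd 0.39–200 uM (10 conc, duplicate), DMSO 0.5% v/v final. Fix 3.7% formaldehyde, Triton X-100 permeabilize, anti-phospho-H2A.x 1:200 + Hoechst 2 ug/mL. Imaged, bidirectional fit vs DMSO.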

The nature of assay [15]: APR_HepG2_StressKinase_72hr: Apredica 72-hour HepG2 Assay for Stress Kinase (AID 2282921). The note with it: HepG2 stress kinase (phospho-c-Jun) imaging, actives raise or lower the signal. The procedure, abridged: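 Phospho-c-Jun immunofluorescence measured by high-content imaging at 20x, six fields per well; bidirectional curve fitting against DMSO as baseline. Dosing: 0.39–200 uM, 72 h, 0.5% DMSO final.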

A short description of assay [16]: APR_HepG2_StressKinase_24hr: Apredica 24-hour HepG2 Assay for Stress Kinase (AID 2282922). The settings on record: HepG2 stress kinase (phospho-c-Jun) imaging, actives raise or lower the signal. The procedure, abridged: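 After 24 hr compound treatment (up to 200 uM, final DMSO 0.5% v/v), HepG2 cells are fixed and multiplex-labeled; phospho-c-Jun intensity is captured by high-content fluorescence imaging and analyzed relative to DMSO.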

Assay [17] can be described thus: APR_HepG2_p53Act_72hr: Apredica 72-hour HepG2 Assay for p53 Activation (AID 2282923).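 Also: average cellular p53 protein immunofluorescence intensity in HepG2 cells.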 The settings on record: high-content imaging, actives raise or lower the signal. The procedure, abridged: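 Readout: p53 immunofluorescence quantified by automated high-content imaging at 20x, six fields per well, nuclei located via Hoechst. Dosing ran 72 hr over ten concentrations from 0.39 to 200 uM; bidirectional curve fitting against DMSO baseline.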

Assay [18] is described as follows: APR_HepG2_MitoMass_72hr: Apredica 72-hour HepG2 Assay for Mitochondrial Mass (AID 2282924).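 Also: MitoTracker Red CMXRos stain intensity per cell imaged as mitochondrial mass.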 The note with it: high-content imaging, actives raise or lower the signal. The procedure, abridged:
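Steps: treat HepG2 72 hr (0.39–200 uM, duplicate wells); load MitoTracker Red CMXRos, 250 nM, 30 min; fix with 3.7% formaldehyde, permeabilise with 0.5% Triton X-100; capture images, nuclei via Hoechst 33342; fit bidirectionally against DMSO.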

The nature of assay [19]: APR_HepG2_NuclearSize_72hr: Apredica 72-hour HepG2 Assay for Nuclear Size (AID 2282925). The settings on record: high-content imaging, actives raise or lower the signal. The procedure, abridged: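 Compounds (0.39–200 uM, final DMSO 0.5%) were applied to HepG2 for 72 hr. Cells were then formaldehyde-fixed, permeabilized and labelled with Hoechst 33342. Nuclear diameter was quantified from six images per well.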

Assay [20] in a line: APR_HepG2_MitoMass_24hr: Apredica 24-hour HepG2 Assay for Mitochondrial Mass (AID 2282912). The note with it: high-content imaging, actives raise or lower the signal. The procedure, abridged: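 HepG2, 24 hr dosing, 10 concentrations 0.39–200 uM in duplicate, DMSO 0.5% final. MitoTracker Red CMXRos 250 nM, 30 min pre-fix; 3.7% formaldehyde fix. Imaging-based fluorescence intensity; gain/loss fit vs DMSO baseline.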

Structures are written as SMILES. Activity calls are given as the source filed them. The calls were made as follows: active = hit-call score of the fitted dose curve at least 0.9, where 1 is the maximum; inactive = score below 0.9.

As to `CC(COc1ccc(Oc2ccccc2)cc1)Oc1ccccn1` (centres undefined), the call in [1], in assay [2], in assay [3], in [4], in assay [5] and in assay [7] was inactive. Moreover, the result in assay [10], in assay [11], in assay [12], in assay [14], in [15] and in assay [16] was inactive. The compound was classed as inactive in [17], in [18] and in assay [19]. In addition, the AC50 – broadly, the concentration at which the activity in the assay is half-maximal – in assay [6] was 65.7 µM (active); in assay [8], 87 µM (active); in assay [9], 49.2 µM (active); in assay [13], 82.3 µM (active).
As to `CN(C)NC(=O)CCC(=O)O`, the compound was classed as inactive in assay [1], in assay [2], in assay [3], in assay [4], in assay [5] and in assay [6]. Also, the compound was called inactive in assay [20], in assay [7], in [8], in [9], in assay [10] and in assay [11]. Also, the outcome in [12], in [13], in [14], in [15], in assay [16] and in assay [17] was inactive. Also, the compound was classed as inactive in assay [18] and in assay [19].
With `CCOP(=S)(Oc1cnc(C(C)(C)C)nc1)OC(C)C` (centres undefined), the compound was called inactive in assay [1], in assay [2], in assay [3], in assay [4], in assay [5] and in assay [6]. The compound was called inactive in [7], in assay [10], in assay [11], in assay [12], in assay [14] and in assay [15]. The outcome in [17], in assay [18] and in assay [19] was inactive. In addition, the AC50 in assay [8] was 113 µM (active); in assay [9], 82.7 µM (active); in assay [13], 66.5 µM (active).
As for `CCCOc1nn(C(=O)NS(=O)(=O)c2ccccc2C(=O)OC)c(=O)n1C`, the call in [1], in assay [2], in [3], in [4], in assay [5] and in assay [6] was inactive. The compound was classed as inactive in [7], in assay [8], in assay [9], in assay [10], in [11] and in [12]. For the same compound, the outcome in assay [13], in assay [14], in [15], in assay [17], in assay [18] and in assay [19] was inactive.
For the compound `CCCCN(CC)c1c([N+](=O)[O-])cc(C(F)(F)F)cc1[N+](=O)[O-]`, the compound was classed as inactive in [1], in assay [2], in assay [3], in [4], in assay [5] and in assay [20]. Besides, the result in assay [7], in [10], in assay [11], in assay [12], in assay [13] and in assay [14] was inactive. Also, the call in assay [15], in [17], in assay [18] and in assay [19] was inactive. For the same compound, the AC50 in [6] was 71.9 µM (active); in assay [8], 108 µM (active); in assay [9], 84.6 µM (active).
Consider `CCOP(=O)(SC(C)CC)N1CCSC1=O` (centres undefined), for which the outcome in [1], in assay [2], in [3], in assay [4], in assay [5] and in assay [6] was inactive. In addition, the result in assay [20], in assay [8], in assay [9], in [10], in assay [11] and in assay [12] was inactive. Moreover, the result in [13], in [14], in [15], in assay [18] and in assay [19] was inactive.
Consider `COc1cccc(C(=O)NN(C(=O)c2cc(C)cc(C)c2)C(C)(C)C)c1C`, for which the call in assay [1], in assay [2], in assay [3], in [4], in assay [5] and in assay [6] was inactive. Moreover, the outcome in assay [7], in assay [8], in assay [9], in assay [10], in assay [11] and in [12] was inactive. Moreover, the outcome in [13], in assay [14], in [15], in assay [17], in assay [18] and in [19] was inactive.

Values taken from PubChem BioAssay (EPA / NIEHS).
